For part of these data: Entries with a potency or affinity are not part of this list.
What was measured:
Design in all cases: scale not given: direction of the effect not stated beside the values
[1] = molecular target: Protein translocase subunit SecA (Escherichia coli (strain K12)) (UniProt P10408); experiment: Assay to Identify E. coli SecA ATPase Inhibitors; format: functional; details: 30 µM
[2] = molecular target: T1, Ubiquitin-activating enzyme e1, putative (Leishmania donovani (strain BPK282A1)) (UniProt E9BSI1); experiment: Leishmania donovani Ubiquitin Activating Enzyme (LdE1); format: functional; details: 30 µM
T1 sequence (whole entry): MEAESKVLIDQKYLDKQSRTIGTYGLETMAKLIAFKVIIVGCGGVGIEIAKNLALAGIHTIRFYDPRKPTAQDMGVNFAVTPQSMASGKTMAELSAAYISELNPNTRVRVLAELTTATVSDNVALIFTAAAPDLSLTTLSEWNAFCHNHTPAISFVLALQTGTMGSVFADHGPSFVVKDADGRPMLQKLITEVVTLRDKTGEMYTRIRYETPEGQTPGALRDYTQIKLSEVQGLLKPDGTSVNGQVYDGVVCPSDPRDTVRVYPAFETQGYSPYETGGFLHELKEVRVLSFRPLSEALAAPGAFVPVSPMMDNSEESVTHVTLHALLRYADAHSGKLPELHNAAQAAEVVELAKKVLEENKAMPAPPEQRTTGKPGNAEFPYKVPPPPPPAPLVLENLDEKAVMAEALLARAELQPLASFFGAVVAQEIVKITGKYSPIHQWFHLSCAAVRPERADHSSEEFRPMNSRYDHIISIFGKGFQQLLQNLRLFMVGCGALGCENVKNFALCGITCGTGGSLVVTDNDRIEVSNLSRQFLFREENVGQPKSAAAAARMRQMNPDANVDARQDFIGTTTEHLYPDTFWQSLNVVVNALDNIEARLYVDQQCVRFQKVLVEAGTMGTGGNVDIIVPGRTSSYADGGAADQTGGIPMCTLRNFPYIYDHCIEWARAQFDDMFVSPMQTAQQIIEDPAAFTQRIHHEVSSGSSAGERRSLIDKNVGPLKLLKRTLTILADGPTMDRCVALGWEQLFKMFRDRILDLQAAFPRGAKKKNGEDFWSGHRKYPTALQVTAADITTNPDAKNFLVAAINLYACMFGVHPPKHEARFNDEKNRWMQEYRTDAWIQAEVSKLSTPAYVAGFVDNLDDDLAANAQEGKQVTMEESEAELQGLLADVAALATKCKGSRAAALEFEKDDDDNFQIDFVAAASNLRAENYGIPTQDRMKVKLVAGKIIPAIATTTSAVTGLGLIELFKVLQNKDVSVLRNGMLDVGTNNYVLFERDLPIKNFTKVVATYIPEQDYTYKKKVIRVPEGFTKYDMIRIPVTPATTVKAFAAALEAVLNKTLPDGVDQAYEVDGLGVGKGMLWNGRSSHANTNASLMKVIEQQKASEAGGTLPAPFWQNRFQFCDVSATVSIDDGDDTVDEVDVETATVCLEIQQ

[3] = molecular target: AMP-activated protein kinase, AMPK (Homo sapiens) (UniProt P54646+O43741+P54619+Q9UGJ0+Q9Y478+Q13131+Q9UGI9); experiment: AMP-dependent Kinase enzyme assay. An in vitro enzyme assay that detects ADP turnover that is directly proportional to AMPK activity. This uses naive AMPK that is activated during the assay with MK-8722; format: functional; details: 30 µM
[4] = molecular target: Sialic acid-binding Ig-like lectin 9 (Homo sapiens) (UniProt Q9Y336); experiment: Hs-Siglec9 ALPHAscreen SOP 20170721; details: 10 µM
Sequence of Sialic acid-binding Ig-like lectin 9 (Homo sapiens) (Q9Y336 whole entry): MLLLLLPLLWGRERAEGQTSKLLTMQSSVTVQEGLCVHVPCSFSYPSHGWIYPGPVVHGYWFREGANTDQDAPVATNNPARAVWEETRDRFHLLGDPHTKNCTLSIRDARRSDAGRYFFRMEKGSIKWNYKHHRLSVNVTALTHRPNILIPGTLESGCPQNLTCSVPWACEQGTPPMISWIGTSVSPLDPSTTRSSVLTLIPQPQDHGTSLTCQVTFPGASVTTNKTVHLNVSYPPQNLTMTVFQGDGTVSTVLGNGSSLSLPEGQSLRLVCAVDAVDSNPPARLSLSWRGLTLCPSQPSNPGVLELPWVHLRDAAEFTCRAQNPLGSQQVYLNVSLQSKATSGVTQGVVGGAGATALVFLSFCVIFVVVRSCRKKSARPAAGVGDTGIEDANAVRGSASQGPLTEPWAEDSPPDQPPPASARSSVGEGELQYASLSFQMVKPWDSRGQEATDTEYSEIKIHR

Trypanosoma cruzi = experiment: Trypanosoma cruzi phosphomannomutase and mannose-1-phosphate guanylyltransferase assay; format: functional; details: 10 µM
[5] = molecular target: T2, Arginase-2, mitochondrial (Homo sapiens) (UniProt P78540); experiment: in vitro enzyme assay to detect the production of urea directly proportional to the activity of Arginase II; format: functional; details: 33.3 µM; note: in the data most compounds retested in dose-response had high values
T2 sequence (whole entry): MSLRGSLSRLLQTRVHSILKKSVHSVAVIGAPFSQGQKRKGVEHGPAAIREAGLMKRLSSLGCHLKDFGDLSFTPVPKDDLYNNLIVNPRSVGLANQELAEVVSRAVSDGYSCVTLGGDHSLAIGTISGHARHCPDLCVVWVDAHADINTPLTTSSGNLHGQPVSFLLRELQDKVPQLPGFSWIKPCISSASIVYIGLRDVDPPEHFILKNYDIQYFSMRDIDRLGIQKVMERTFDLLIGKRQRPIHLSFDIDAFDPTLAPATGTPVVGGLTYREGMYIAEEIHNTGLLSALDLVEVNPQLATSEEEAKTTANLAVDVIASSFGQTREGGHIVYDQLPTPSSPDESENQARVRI

[6] = molecular target: T3, Proteasome subunit beta (Trypanosoma cruzi) (UniProt O96673); experiment: Trypanosoma cruzi proteasome chymotrypsin-like activity (TcProtChymo) assay.; note: in the data most compounds retested in dose-response had high values; format: functional; details: 9.37 µM
T3 sequence (whole entry): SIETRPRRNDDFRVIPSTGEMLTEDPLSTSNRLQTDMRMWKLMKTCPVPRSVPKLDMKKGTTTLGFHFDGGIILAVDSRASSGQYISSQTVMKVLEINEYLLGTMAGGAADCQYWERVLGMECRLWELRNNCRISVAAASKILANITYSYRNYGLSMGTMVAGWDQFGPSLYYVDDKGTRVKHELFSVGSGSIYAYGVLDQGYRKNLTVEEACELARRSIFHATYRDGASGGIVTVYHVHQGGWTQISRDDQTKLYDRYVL

Homo sapiens = species on record: Homo sapiens; experiment: To identify inhibition of the IFN signalling (Jak-Stat) pathway via expression of an eGFP reporter gene under the control of an IFN-stimulated response element (ISRE) containing MxA promoter.; format: functional; details: 30 µM
[7] = molecular target: T4, Tyrosyl-tRNA synthetase, putative (Trypanosoma cruzi (strain CL Brener)) (UniProt Q4DSP6); experiment: Trypanosoma cruzi tyrosyl tRNA synthetase (TcYRS) _High Tyrosine SOP; format: functional; details: 30 µM; note: in the data most compounds retested in dose-response had high values
T4 sequence (whole entry): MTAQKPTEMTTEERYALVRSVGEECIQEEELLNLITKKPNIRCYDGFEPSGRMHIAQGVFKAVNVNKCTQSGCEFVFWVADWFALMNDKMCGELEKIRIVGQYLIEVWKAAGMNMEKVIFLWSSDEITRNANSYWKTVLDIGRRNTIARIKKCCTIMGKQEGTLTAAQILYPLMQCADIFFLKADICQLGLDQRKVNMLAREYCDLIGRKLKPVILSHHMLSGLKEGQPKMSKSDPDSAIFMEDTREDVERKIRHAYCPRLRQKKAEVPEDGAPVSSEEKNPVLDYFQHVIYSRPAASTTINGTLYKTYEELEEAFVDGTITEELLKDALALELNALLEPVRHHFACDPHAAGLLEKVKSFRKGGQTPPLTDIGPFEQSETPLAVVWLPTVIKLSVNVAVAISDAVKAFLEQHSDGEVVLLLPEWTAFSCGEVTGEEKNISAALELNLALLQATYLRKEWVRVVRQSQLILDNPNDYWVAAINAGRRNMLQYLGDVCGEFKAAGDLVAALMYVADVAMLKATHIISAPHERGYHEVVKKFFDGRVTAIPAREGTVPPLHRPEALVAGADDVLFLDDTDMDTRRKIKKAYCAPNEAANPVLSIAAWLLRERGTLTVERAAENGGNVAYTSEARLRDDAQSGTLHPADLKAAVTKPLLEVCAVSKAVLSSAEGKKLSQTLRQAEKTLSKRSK

[8] = molecular target: T4, Tyrosyl-tRNA synthetase, putative (Trypanosoma cruzi (strain CL Brener)); experiment: Trypanosoma cruzi tyrosyl tRNA synthetase (TcYRS) SOP; format: functional; details: 30 µM
[9] = molecular target: Chromo domain-containing protein 1 (Saccharomyces cerevisiae (strain ATCC 204508 / S288c) (Baker's yeast)) (UniProt P32657); experiment: ScCHD-1 Enzyme Inhibition Assay; format: functional; details: 30 µM; note: in the data most compounds retested in dose-response had high values
Sequence of Chromo domain-containing protein 1 (Saccharomyces cerevisiae (strain ATCC 204508 / S288c) (Baker's yeast)) (P32657 whole entry, the tested form may be a part): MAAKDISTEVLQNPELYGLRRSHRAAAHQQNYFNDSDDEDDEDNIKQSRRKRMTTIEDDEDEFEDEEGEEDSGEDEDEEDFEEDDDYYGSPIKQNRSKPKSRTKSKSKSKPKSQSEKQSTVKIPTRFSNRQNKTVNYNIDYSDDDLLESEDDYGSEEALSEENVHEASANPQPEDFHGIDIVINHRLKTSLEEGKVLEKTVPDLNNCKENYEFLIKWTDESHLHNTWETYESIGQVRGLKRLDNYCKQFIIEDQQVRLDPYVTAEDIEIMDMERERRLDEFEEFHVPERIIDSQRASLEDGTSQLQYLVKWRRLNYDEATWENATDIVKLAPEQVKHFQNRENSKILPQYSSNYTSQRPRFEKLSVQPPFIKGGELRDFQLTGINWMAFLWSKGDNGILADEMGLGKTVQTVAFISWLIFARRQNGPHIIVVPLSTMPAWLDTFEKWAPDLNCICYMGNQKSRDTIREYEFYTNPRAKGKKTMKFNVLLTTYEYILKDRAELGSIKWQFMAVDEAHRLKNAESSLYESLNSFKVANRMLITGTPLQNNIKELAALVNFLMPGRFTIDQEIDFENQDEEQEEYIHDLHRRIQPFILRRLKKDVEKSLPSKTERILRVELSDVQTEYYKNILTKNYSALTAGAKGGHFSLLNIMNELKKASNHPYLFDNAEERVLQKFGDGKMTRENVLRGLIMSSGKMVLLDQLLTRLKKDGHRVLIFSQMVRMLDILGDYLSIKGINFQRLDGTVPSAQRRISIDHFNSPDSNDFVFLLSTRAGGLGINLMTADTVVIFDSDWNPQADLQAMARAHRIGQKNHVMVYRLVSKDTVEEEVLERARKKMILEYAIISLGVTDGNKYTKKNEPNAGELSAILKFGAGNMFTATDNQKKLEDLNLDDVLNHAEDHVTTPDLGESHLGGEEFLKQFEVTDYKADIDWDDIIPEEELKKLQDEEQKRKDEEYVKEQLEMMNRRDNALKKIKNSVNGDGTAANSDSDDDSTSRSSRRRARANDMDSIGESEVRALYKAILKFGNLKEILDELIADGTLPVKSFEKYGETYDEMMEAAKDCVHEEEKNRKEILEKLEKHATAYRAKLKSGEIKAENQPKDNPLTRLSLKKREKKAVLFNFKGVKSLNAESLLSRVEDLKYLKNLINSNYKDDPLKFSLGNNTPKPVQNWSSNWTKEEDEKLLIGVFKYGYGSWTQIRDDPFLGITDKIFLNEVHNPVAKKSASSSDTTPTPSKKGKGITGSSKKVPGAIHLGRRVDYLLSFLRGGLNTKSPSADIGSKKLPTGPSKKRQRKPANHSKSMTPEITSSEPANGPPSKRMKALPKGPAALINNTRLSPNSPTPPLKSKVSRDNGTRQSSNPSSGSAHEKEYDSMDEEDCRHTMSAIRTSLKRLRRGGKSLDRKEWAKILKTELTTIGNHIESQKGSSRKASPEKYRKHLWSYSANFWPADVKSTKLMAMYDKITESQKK

Sequence of Protein translocase subunit SecA (Escherichia coli (strain K12)) (P10408 whole entry): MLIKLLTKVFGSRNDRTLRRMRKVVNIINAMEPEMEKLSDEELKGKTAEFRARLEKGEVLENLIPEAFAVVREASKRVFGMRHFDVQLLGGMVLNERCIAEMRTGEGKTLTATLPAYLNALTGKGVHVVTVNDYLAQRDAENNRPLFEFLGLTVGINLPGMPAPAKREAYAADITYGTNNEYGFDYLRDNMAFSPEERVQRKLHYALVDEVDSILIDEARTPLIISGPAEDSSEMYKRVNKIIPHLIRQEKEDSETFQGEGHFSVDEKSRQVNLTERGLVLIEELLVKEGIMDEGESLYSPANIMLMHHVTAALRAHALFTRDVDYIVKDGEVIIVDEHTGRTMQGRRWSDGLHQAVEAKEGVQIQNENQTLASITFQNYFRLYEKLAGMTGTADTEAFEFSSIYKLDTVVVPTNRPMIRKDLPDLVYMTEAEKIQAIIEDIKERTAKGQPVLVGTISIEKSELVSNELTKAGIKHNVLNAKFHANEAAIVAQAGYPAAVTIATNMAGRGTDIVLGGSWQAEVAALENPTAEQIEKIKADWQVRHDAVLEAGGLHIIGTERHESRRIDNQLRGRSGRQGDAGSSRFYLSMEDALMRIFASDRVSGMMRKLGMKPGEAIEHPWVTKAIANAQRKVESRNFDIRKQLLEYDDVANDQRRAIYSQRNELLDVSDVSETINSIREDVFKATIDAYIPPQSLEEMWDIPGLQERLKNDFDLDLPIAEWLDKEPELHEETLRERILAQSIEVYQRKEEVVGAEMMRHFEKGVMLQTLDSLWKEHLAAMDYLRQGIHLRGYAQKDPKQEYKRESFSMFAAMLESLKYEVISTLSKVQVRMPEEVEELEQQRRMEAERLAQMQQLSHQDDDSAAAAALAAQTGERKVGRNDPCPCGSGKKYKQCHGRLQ

| SMILES | Percent Effect [1] [%] | Percent Effect [2] [%] | Percent Effect [3] [%] | Percent Effect [4] [%] | Percent Effect (Trypanosoma cruzi) [%] | Percent Effect [5] [%] | Percent Effect [6] [%] | Percent Effect (Homo sapiens) [%] | Percent Effect [7] [%] | Percent Effect [8] [%] | Percent Effect [9] [%] |
| --- | --- | --- | --- | --- | --- | --- | --- | --- | --- | --- | --- |
| O=C(c1cccc2c1OCO2)N1CCCC(n2cccn2)C1 (stereo unspecified) | -4.91 | 2.7 | -10.6 | 1.58 | -5.94 | -1.2 | 8.29 | 10.5 | 0.493 | 3.7 | -1.47 |
| CC(=O)N1CCCCC1c1nc(N)ncc1-c1ccccc1 (stereo unspecified) | -3.36 | 13.3 | 9.28 | -4.89 | 5.32 | 19.8 | 6.78 | 8.42 | 6.38 | 14.1 | -3.68 |
| O=C(c1cccc2[nH]ncc12)N1CCCC1c1noc(C2CC2)n1 (stereo unspecified) | 0.141 | 20.2 | 1.95 | -11.1 | -3.31 | 8.74 | 7.29 | 24.4 | 5.42 | 11.4 | -8.01 |
| CCC1=N[C@@]2(CC[C@@H]3CN(CC(=O)N(C)C)C[C@@H]32)C(=O)N1CC1CC1 | -0.889 | 6.67 | 3.24 | -0.307 | -6.88 | -12.2 | 17.2 | 4.45 | 0 | 10.3 | -7.25 |
| CC(C)Cc1noc(CN2CCN(c3nccs3)CC2)n1 | -8.59 | 10.4 | 5.21 | 0.0825 | -5.99 | -2.13 | 6.25 | 33.3 | 0.971 | 7.32 | -3.68 |
| CCC1=N[C@@]2(CC[C@@H]3CN(S(=O)(=O)N(C)C)C[C@@H]32)C(=O)N1CC(C)C | -1.28 | 10.4 | -3.92 | 6.82 | -2.07 | 3.23 | -0.696 | -7.21 | 5.29 | 11.5 | -6.8 |
| O=C1OC2(CCNCC2)CN1CC(=O)N1CCCC1c1ccco1 (stereo unspecified) | -3.11 | 5.41 | 1.69 | 4.82 | 0.386 | 2.86 | 19.8 | -0.46 | 5.82 | 19.5 | -4.16 |
| CCc1c(C)nc2n(c1=O)CC(C(=O)Nc1ccccc1F)CS2 (stereo unspecified) | -5.58 | 18.2 | -0.318 | 8.95 | 0.888 | -1.94 | 7.83 | 9.05 | 6.35 | 16.7 | -4.84 |
| O=C(Cc1cccc(F)c1)NCCNCc1ccc2c(c1)CCO2 | -4.03 | 13 | -6 | 17.2 | 3.93 | -1.42 | -1.52 | -5.5 | 8.74 | 19.5 | -5.42 |
| CC1CCN(C(CNC(=O)CCn2cccn2)c2cccs2)CC1 (stereo unspecified) | -0.447 | 13.3 | -0.997 | 10.3 | 2.82 | 8.85 | 26.5 | 4.2 | 6.01 | 21 | -5.13 |
| CCn1nc(C)c2nnn(CC(=O)Nc3cccc(Cl)c3)c(=O)c21 | -4.67 | -6.67 | 1.25 | 3.3 | 4.13 | -5.11 | 12.9 | -22.7 | 6.35 | 7.69 | -7 |
| CCc1ccc(CN2C[C@@H]3OCCN(c4ccnc(N(C)C)n4)[C@@H]3C2)o1 | -1.43 | 5.48 | -0.72 | 13.7 | 1.98 | -13.6 | 7.28 | 82.1 | 5.21 | -3.7 | -4.54 |
| CC(C)C1CN(C(=O)c2nccnc2N)CCS1 (stereo unspecified) | -2.86 | 10.4 | -7.56 | 11 | 3.83 | -92.4 | 6.32 | 14.5 | 3.23 | 8.64 | -9.31 |
| CN(Cc1ccco1)C[C@H]1OC[C@@H]2CCN(Cc3nccs3)C[C@@H]21 | -6.74 | 16 | -3.04 | -3.48 | 5.41 | -45 | 16.1 | 7.21 | 2.08 | 10 | -6.67 |
| CCOc1ccc(-n2nnc(C(=O)O)c2-c2ccncc2)cc1 | -0.35 | 13.2 | 1.31 | -8.67 | 0.292 | 1.18 | 9.11 | 23.3 | 2.13 | 18.2 | -5.18 |
| CCc1ncc(C(=O)NCCNC(=O)Cc2ccc(F)cc2)s1 | -1.95 | 8 | -16.6 | 11.1 | 5.55 | 16.7 | 11.3 | -8.05 | 7.1 | 16.1 | -3.11 |
| O=C(c1cccs1)N1CCC2(C1)c1ccccc1S(=O)(=O)N2CC1CC1 (stereo unspecified) | -4.28 | 2.67 | 12.3 | 1.53 | -0.197 | -8.62 | 2.03 | 17.7 | 5.32 | 6.41 | 1.11 |
| O=C1CC2(CCN(CCO)CC2)CN1Cc1cc(F)cc(F)c1 | -3.75 | 6.94 | -9.77 | 27.6 | 4.18 | 13.7 | 11.2 | -13.2 | 2.1 | 10.3 | -9.52 |
| O=C(CCNC(=O)c1ccccc1N1CCOCC1)NC1CCCC1 | -4.31 | 16.4 | -6.31 | 6.63 | 4.76 | -0.798 | 13.1 | -7.41 | 8.33 | 21 | -9.11 |
| Cc1nn(C(C)C)c(C)c1NC(=O)c1ccncc1 | -2.46 | 16.4 | -7.09 | 5.06 | 5.56 | 0.399 | 16.5 | -7.45 | 10.4 | 11.1 | -7.44 |
| Cc1cc(CN2CCN(C(=O)c3sccc3C(C)C)CC2)no1 | -1.68 | 2.6 | 4.01 | 0.935 | 4.41 | 4.84 | 1.86 | 5.54 | 2.86 | 7.06 | -3.8 |

Reference: ChEMBL document CHEMBL3988442, “University of Dundee, Small-Polar-MMV Screening Library” (2021)
